In PubChem BioAssay (EPA / NIEHS) one finds outcome and AC50 data, which are given here for 38 compounds.

Several values for one entry are separate records, joined by “and”; a condition that tells them apart may be missing. Identical values can stand only once. Results filed as inconclusive are left out. Activity calls are given as the source filed them. The calls were made as follows, unless noted: active = hit-call score of the fitted dose curve at least 0.9, where 1 is the maximum; inconclusive = response in the unintended direction; inactive = score below 0.9.

The nature of assay [1]: Tanguay_ZF_120hpf_ActivityScore_legacy: (Legacy) Oregon State University Tanguay Lab 120 Hour Post-fertilization zebrafish Assay Score for Activity (AID 2283742).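 As to AC50: dechorionated Tropical 5D wild-type zebrafish embryos held singly per well; static exposure from 6 hpf until 120 hpf at 28 °C.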 Put shortly:
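Dechorionated Tropical 5D embryos, one per well from 6 hpf, statically exposed to 120 hpf at 28 °C in 0.64% DMSO. Mortality and malformations scored binary by brightfield microscopy; activity score combines 18 endpoints, fitted positively versus DMSO.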

Assay [2] in a line: CEETOX_H295R_MTT_cell_viability: Viability Assessment in the CeeTox HT-H295R MTT Assay (AID 2283718; active = hit-call score of the fitted dose curve at least 0.9, where 1 is the maximum; inactive = score below 0.9;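 as to AC50: curve fitted both ways so AC50 may mark viability loss or gain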). The method, boiled down: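 Human H295R adrenal cells, prestimulated 48 h with 10 uM forskolin, were exposed 48 h to chemicals in 0.1% DMSO. Viability was measured in the same wells by MTT (0.5 mg/ml, 4 h, 37 C), absorbance 570/650 nm, as percent of controls.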
In assay [3] the test system is Thyroperoxidase (TPO), gene 445522. In words: CCTE_Simmons_GUA_TPO: CCTE's Guaiacol Assay for Thyroperoxidase (TPO) Inhibition, Simmons Lab (AID 2283750). The method, boiled down:
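Porcine thyroid microsomes (25 ug) in 200mM potassium phosphate, preincubated 30 s at 37C with compound (8 concentrations, 5 nM–87.5 uM) and 35mM guaiacol; 1mM H2O2 starts reaction. Absorbance change at 450nm over first 80 s; loss of signal versus DMSO, three replicates.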

Assay [4] can be described thus: ArunA_CellTiter_hNC: Viability Assessment in the ArunA Biomedical's Oris Neural Crest (hNC) Cell Migration Assay (AID 2283752). Put shortly: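 Cell titer was measured with the CellTiter Aqueous One reagent after 72 h of chemical dosing. Cells were H9-derived embryonic neural crest stem cells seeded on Matrigel, 60,000 per well, and given 16 h at 37C beforehand.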

Assay [5] in a line: ArunA_CellTiter_hNP: Viability Assessment in the ArunA Biomedical's Oris Neural Crest (hNC) Cell Migration Assay (AID 2283753). The method, boiled down:
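H9-derived hNP1 neuroprogenitors, 60,000/well on Matrigel, cultured 16 h, then 72 h chemical exposure in test medium. Cell titer via CellTiter Aqueous One; positive-direction fit vs DMSO.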

A short description of assay [6]: ArunA_Migration_hNP: ArunA Biomedical's Oris Neuroprogenitor (hNP) Cell Migration Assay (AID 2283754). The method, boiled down:
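Human H9-derived hNP1 neuroprogenitors on Matrigel with LIF/bFGF, plated around seeding stoppers for 16 h at 37C; stoppers removed at start of 72 h chemical exposure. Calcein-AM staining, fluorescence 494/517 nm in detection zone; loss-of-signal vs DMSO; cytochalasin D control.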

Assay [7] can be described thus: ArunA_Migration_hNC: ArunA Biomedical's Oris Neural Crest (hNC) Cell Migration Assay (AID 2283755). The method, boiled down: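 Human H9-derived neural crest stem cells, 60,000/well on Matrigel, 16 h at 37C, then 72 h chemical exposure after seeding-stopper removal. Migration into detection zone read as calcein-AM fluorescence (ex494/em517), relative to DMSO.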
Assay [8] in a line: ArunA_NOG_NucleusCount: ArunA Biomedical's Neurite Outgrowth (NOG) Assay for Nucleus Count (AID 2283756). Put shortly: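 Human H9-derived differentiated neurons were exposed for 48 h right after seeding. Hoechst-stained nuclei gated by size and intensity were counted by automated high-content imaging as viable neurons. Loss of signal vs DMSO.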
Assay [9] is described as follows: ArunA_NOG_NeuriteLength: ArunA Biomedical's Neurite Outgrowth (NOG) Assay for Neurite Length (AID 2283757). Put shortly:
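Differentiated human H9-derived neurons were exposed for 48 h from seeding, then stained with Hoechst and βIII-tubulin. Automated high-content imaging gave total neurite length per valid neuron, counting processes >10 um. Loss of signal was scored versus DMSO.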

Assay [10] in a line: ArunA_NOG_NeuritesPerNeuron: ArunA Biomedical's Neurite Outgrowth (NOG) Assay for Neurites Per Neuron (AID 2283758). The method, boiled down: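 Differentiated human H9-derived neurons exposed to chemicals for 48 h from seeding, then stained with Hoechst and βIII-tubulin/DyLight 488. Automated imaging counted neurites (processes >10 um) per valid neuron; loss of signal versus DMSO scored.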

Usually AC50 stands for the midpoint of the concentration-response curve, whichever way the signal moves.

With `CCO[Si](CCCNC(N)=O)(OCC)OCC`, the compound was called inactive in assay [1].
For `Oc1ccc2ccccc2c1`, in [2], the outcome was inactive. Moreover, the AC50 in assay [1] was 36.6 µM (active); in [3], 72.8 µM (active).
For the compound `CCCCCCCCCCCC[N+](C)(C)C`, the call in assay [2] and in assay [1] was inactive.
Regarding `C[C@]12CC[C@@H]3c4ccc(O)cc4CC[C@H]3[C@@H]1CCC2=O`, the call in assay [2] and in [1] was inactive.
On to `CCCCCc1ccc(N)cc1`, for which the call in assay [2] and in assay [1] was inactive.
Regarding `CO[C@H]1/C=C/O[C@@]2(C)Oc3c(C)c(O)c4c(O)c(c(/C=N/N5CCN(C)CC5)c(O)c4c3C2=O)NC(=O)/C(C)=C\C=C\[C@H](C)[C@H](O)[C@@H](C)[C@@H](O)[C@@H](C)[C@H](OC(C)=O)[C@@H]1C`, the call in [2] and in [1] was inactive.
With `CC(C)(C)c1cc(/C=C2\SC(N)=NC2=O)cc(C(C)(C)C)c1O`, the outcome in assay [2] was inactive. In addition, in [1], the concentration at half-maximal activity (AC50) was 47.2 µM (active).
Turning to `CCCCCCCCOC(=O)c1cc(O)c(O)c(O)c1`, the call in assay [2], in [4] and in assay [8] was inactive. In addition, the AC50 is 9.16 µM (active) in [1]; 6.65 µM (active) and 541 nM (active) in assay [5]; 1.02 µM (active) and 675 nM (active) in [6]; 120 nM (active) and 452 nM (active) in [7].
Take `CN1C(=O)N(c2ccccc2Br)Cc2cnc(Nc3ccc4c(c3)OCC(CO)O4)nc21` (stereo unspecified): the compound was classed as inactive in assay [2]. In addition, the concentration at half-maximal activity (AC50) in assay [1] was 6.73 µM (active).
The corresponding values for `OC12N=C(c3ccccc3)SC1Cc1cc(Cl)ccc12` (stereo unspecified) are “inactive” and 32.7 µM (active).
As to `Cc1ccc2oc(CN(Cc3ccccc3)C(=O)Nc3c(F)cc(F)cc3F)c(-c3ccc(Cl)cc3)c2c1`, the outcome in [2] and in assay [1] was inactive.
As to `CCCCCCCC[Si](OCC)(OCC)OCC`, the compound was classed as inactive in assay [2] and in [1].
Regarding `O=C1CCC(C2CCCCC2)CC1`, the call in assay [1] was inactive.
For `O=C(O)Cc1cc(I)c(Oc2ccc(O)c(I)c2)c(I)c1`, the AC50 in assay [1] is 31.3 µM (active).
`CCCCOC(=O)c1ccc(O)cc1`: the compound was classed as inactive in assay [2]. Besides, the concentration at half-maximal activity (AC50) in assay [1] is 41 µM (active).
As to `O=C(Nc1ccc(Cl)cc1)Nc1ccc(Cl)c(Cl)c1`, the call in assay [2], in assay [1], in assay [4] and in assay [8] was inactive. Further, the results for the AC50 in [5], in assay [6] and in assay [7] were 25.9 µM (active), 1.88 µM (active) and 1.46 µM (active), respectively.
`CC(=O)N1CCN(c2ccc(OC[C@H]3CO[C@](Cn4ccnc4)(c4ccc(Cl)cc4Cl)O3)cc2)CC1`: the outcome in assay [2] and in assay [1] was inactive.
Take `Cc1oc2c(NC(=O)c3c(Cl)cccc3Cl)cccc2c1C(C)(C)O`: the outcome in assay [2] was inactive. The AC50 in assay [1] was 45.5 µM (active).
On to `O=C1c2ccccc2C(=O)N1CCc1noc(-c2ccc(CN3CCCCCC3)s2)n1`, for which the outcome in [2] and in [1] was inactive.
`NC(=O)c1nc(-c2cccc(-c3cc(F)ccc3OCC(F)(F)C(F)(F)F)c2)n[nH]1`: the compound was classed as inactive in assay [2]. Moreover, the AC50 in assay [1] was 30.9 µM (active).
As to `NCc1cccc(C2CCN(C(=O)c3ccc(C#Cc4ccccc4F)o3)CC2)c1`, the AC50 in assay [1] is 31.6 µM (active).
As to `O=c1ccc2ccccc2o1`, the compound was called inactive in [1].
For `CC(C)(O)c1ccc(CNC(=O)c2cccnc2Oc2ccc3nonc3c2)cc1`, the result in assay [2] and in assay [1] was inactive.
Turning to `c1ccc(C[n+]2cccc3ccccc32)cc1`, the compound was classed as inactive in assay [2] and in assay [1].
`Cc1c2ccccc2c(C)c2c1ccc1ccccc12`: the call in assay [2] was inactive. For the same compound, the AC50 in [1] was 8.83 µM (active); in assay [3] it was 146 µM (active).
As to `O=C(O)Cn1c(=O)n(Cc2ccc(Br)cc2F)c(=O)c2ccc(Cl)cc21`, the outcome in assay [2] and in assay [1] was inactive.
As for `O=c1c(-c2ccc(O)cc2)coc2cc(O)cc(O)c12`, the concentration at half-maximal activity (AC50) in [2] was 28.7 µM (active); in assay [1] it was 20 µM (active).
Consider `Cc1cc2c(cc1C(F)(F)F)N(C(=O)Nc1ccc(Oc3cccnc3C)nc1)CC2`, for which the call in assay [2] and in assay [1] was inactive.
For the compound `C[C@]12CC[C@@H]3c4ccc(O)cc4CC[C@H]3[C@@H]1CC[C@H]2O`, the compound was called inactive in assay [2] and in assay [1].
Turning to `CC(C)(c1cc(Br)c(O)c(Br)c1)c1cc(Br)c(O)c(Br)c1`, the result in assay [2], in [5], in assay [7], in [9] and in assay [10] was inactive. Besides, the half-maximal activity concentration (AC50) in [1] is 1.99 µM (active).
As for `Clc1cc(Cl)c2c(c1)N=C1CCCCCN1C2`, the compound was classed as inactive in [2]. The AC50 in assay [1] was 18 µM (active).
Consider `CC/C(=C(/CC)c1ccc(O)cc1)c1ccc(O)cc1`, for which the half-maximal activity concentration (AC50) is 24.4 µM (active) in [2] and 28.5 µM (active) in [1].
On to `COc1cccc([C@H](O)C2CCN(CCc3ccc(F)cc3)CC2)c1OC`, for which the compound was called inactive in assay [2] and in assay [1].
For the compound `O=C(O)c1ccccc1C(=O)OCc1ccccc1`, the result in assay [2] and in assay [1] was inactive.
Take `O=CCCCC=O`: the call in [1] was inactive.
Consider `Clc1ccccc1C(c1ccccc1)(c1ccccc1)n1ccnc1`, for which the outcome in [2] and in assay [1] was inactive.
Consider `CCCCCCCCOc1ccc(C(=O)c2ccccc2)c(O)c1`, for which the outcome in [2] and in assay [1] was inactive.
On to `CCCCCCCCN(C)CCCCCCCC`, for which the compound was called inactive in [2] and in [1].
